This is part of a sample that, as a whole, favours compounds with a hit. Of some 83,000 tested, about 20% had one in any assay.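 Cell lines were cultured in 96-well plates, exposed to a single compound concentration, and assessed for percent growth 48 hours later.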 Values without a mark were called inactive. Active and inactive are the calls of the source. The calls were made as follows: active = growth percent below 10; inactive = the rest.

Experiment in all cases: NCI-60 one-dose screen, 48 h (100 = growth as untreated, 0 = no growth, -100 = all killed)
One assay deals with NCI-H23 lung. The conditions noted are these: 10 µM unless noted.
The test system of the next assay is HOP-62 NSCLC. The conditions noted are these: 10 µM unless noted.
In another assay the test system is NCI-H460 lung. As to conditions: 10 µM unless noted.
A further assay relates to HOP-92 NSCLC. As to conditions: 10 µM unless noted.
The next assay has as its system NCI-H522 lung. As to conditions: 10 µM.
The next assay relates to A549/ATCC NSCLC. As to conditions: 10 µM unless noted.
In a further assay the test system is 786-0 renal. The conditions noted are these: 10 µM unless noted.
The subject of a further assay is COLO 205 colon. As to conditions: 10 µM unless noted.
The subject of a further assay is NCI-H226 lung. As to conditions: 10 µM.
The next assay concerns NCI-H322M lung. The conditions noted are these: 10 µM unless noted.

On to `Cc1nn2c(-c3nc4ccc(Cl)cc4[nH]3)c(-c3ccc(F)cc3)nc2s1`, for which the growth with NCI-H23 lung was 98.2%; with HOP-62 NSCLC, 115%; in the assay on NCI-H460 lung, 97.5%; in the assay with HOP-92 NSCLC, 91%; in the assay on NCI-H522 lung it was 99.9%; in the assay with A549/ATCC NSCLC, 80.1%. In addition, the growth with 786-0 renal was 93.8%; with COLO 205 colon, 108%.

On to `Clc1ccc2c(N3CCN(c4ccnc(NC5CCCCC5)n4)CC3)ccnc2c1`, for which the growth with NCI-H226 lung is 80.7%; with NCI-H322M lung, 98.8%; in the assay on HOP-62 NSCLC, 51.7%; in the assay on NCI-H460 lung it was 32%; in the assay with HOP-92 NSCLC it was 40.6%; in the assay on NCI-H522 lung it was 71.3%. Moreover, the growth with A549/ATCC NSCLC was 54.4%; in the assay with 786-0 renal it was 49.4%; with COLO 205 colon it was -1.41% (active).

Regarding `COc1ccc(/C=C2\CN(Cc3cn(CCCNc4ccnc5cc(Cl)ccc45)nn3)C/C(=C\c3ccc(OC)c(OC)c3)C2=O)cc1OC`, the growth in the assay with NCI-H226 lung is -52.4% (active); in the assay on NCI-H322M lung, 22.7%; in the assay on HOP-62 NSCLC, -1.63% (active); in the assay on NCI-H460 lung it was -5.13% (active); in the assay with HOP-92 NSCLC, 25.5%; in the assay on NCI-H522 lung it was 0.468% (active). Also, the growth in the assay with A549/ATCC NSCLC was 5.33% (active); with 786-0 renal, -1.83% (active); with COLO 205 colon, 1.93% (active).

Turning to `NS(=O)(=O)c1cc(Br)c2c(c1)S(=O)(=O)NCN2`, the growth with NCI-H226 lung is 113%; with NCI-H322M lung, 119%; with HOP-62 NSCLC, 113%; in the assay on NCI-H460 lung it was 112%; with HOP-92 NSCLC it was 93%; in the assay with NCI-H522 lung, 102%. Besides, the growth in the assay on A549/ATCC NSCLC was 101%; with 786-0 renal, 106%; in the assay on COLO 205 colon, 114%.

As for `Clc1ccc(Nc2ccnc(N3CCN(c4ccnc5cc(Cl)ccc45)CC3)n2)cc1`, the growth is 62.5% in the assay with NCI-H226 lung; 48.6% with NCI-H322M lung; 47.4% with HOP-62 NSCLC; 48.4% with NCI-H460 lung; 39.4% in the assay on HOP-92 NSCLC; 35.1% in the assay with NCI-H522 lung. For the same molecule, the results for the growth in the assay with A549/ATCC NSCLC, with 786-0 renal and in the assay on COLO 205 colon were 48.6%, 48.4% and 46.5%, respectively.

In the case of `O=C(COc1cccc(/C=C2\COc3ccccc3C2=O)c1)c1ccccc1`, the growth was 68.7% in the assay on NCI-H226 lung; 95.3% in the assay on NCI-H322M lung; 98% in the assay on HOP-62 NSCLC; 104% in the assay with NCI-H460 lung; 91.5% with HOP-92 NSCLC; -41.9% (active) in the assay on NCI-H522 lung. In addition, the figures for the growth in the assay on A549/ATCC NSCLC, in the assay with 786-0 renal and in the assay on COLO 205 colon were 89.2%, 88.8% and 102%, respectively.

Turning to `COc1cc(C(=O)/C=C/c2c(-c3cccs3)nc3sccn23)cc(OC)c1OC`, the growth was 26.2% in the assay on NCI-H226 lung; 8.06% (active) with NCI-H322M lung; 0.498% (active) in the assay with HOP-62 NSCLC; -27.9% (active) in the assay on NCI-H460 lung; -5.38% (active) with HOP-92 NSCLC; -13% (active) with NCI-H522 lung. Moreover, the growth in the assay on A549/ATCC NSCLC was -3.26% (active); in the assay with 786-0 renal, -13.9% (active); in the assay on COLO 205 colon it was -49.7% (active).

Regarding `O=[N+]([O-])c1ccc(O)c2ncccc12`, the growth in the assay with NCI-H226 lung is 81.1%; in the assay on NCI-H322M lung it was 31.6%; in the assay on HOP-62 NSCLC, 50.9%; with NCI-H460 lung, 23.2%; in the assay on HOP-92 NSCLC, 67.4%; in the assay with NCI-H522 lung, 51.6%. The growth was 46.6% in the assay on A549/ATCC NSCLC, 66.5% in the assay on 786-0 renal and 80.5% in the assay with COLO 205 colon.

As for `COc1cc2nc(N3CCC[C@H](NC4=CC(=O)c5ccccc5C4=O)C3)nc(N)c2cc1OC`, the growth is 107% in the assay on NCI-H226 lung; -72.2% (active) with NCI-H322M lung; 64% in the assay on HOP-62 NSCLC; -65.7% (active) in the assay with NCI-H460 lung; 75.8% with HOP-92 NSCLC; 74.4% with NCI-H522 lung. The growth with A549/ATCC NSCLC was -80.6% (active); with 786-0 renal, -92.7% (active); in the assay with COLO 205 colon it was -79.6% (active).

Turning to `COc1cccc(C2C3=C(COC3=O)N(CCO)c3cc4c(cc32)OCO4)c1` (stereo not drawn), the growth with NCI-H226 lung was 51.6%; in the assay on NCI-H322M lung, 48.9%; in the assay on HOP-62 NSCLC, 30.4%; in the assay on NCI-H460 lung, 12.3%; with HOP-92 NSCLC, 65.7%; with NCI-H522 lung, -39.4% (active). The growth in the assay with A549/ATCC NSCLC is 25.9%; with 786-0 renal, 18.5%; in the assay with COLO 205 colon, -27.1% (active).

Regarding `C[C@@H](Oc1cc(-c2cnn(C3CC4(CCCNC4)C3)c2)cnc1N)c1c(Cl)ccc(F)c1Cl` (stereo partly drawn), the growth in the assay with NCI-H226 lung is 58.8%; with NCI-H322M lung, 58.9%; in the assay on HOP-62 NSCLC it was 54%; with NCI-H460 lung, 0.489% (active); with HOP-92 NSCLC it was -7.41% (active); in the assay with NCI-H522 lung, 23.6%. For the same molecule, the growth in the assay with A549/ATCC NSCLC is 16.6%; in the assay on 786-0 renal it was 25.2%; in the assay on COLO 205 colon, -30.9% (active).
